Hits are enriched below; roughly 7.3% of the tested compounds scored in any of these assays.
NPC1 prom act: NPC1 promoter activation; Huh7 NPC1 promoter luciferase reporter, 24 h; Potency, µM (doses to about 9.22 µM), for inactives: at the top dose activation, actives largely listed as activators; actives 2.4% (n = 320,000); AID 485313; further: % of control where 0% means no effect; nearly all actives have a fitted effect of over 60% in size
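Readout is luciferase luminescence, reflecting NPC1 promoter activation in stably transfected Huh7 cells after 24 h compound exposure at 37 °C in reduced-serum medium with 10% FBS.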
FLuc counter: firefly luciferase modulation, counter-screen for miR-21 project | actives 6.9% (n = 360,000) | AID 588342 | purified FLuc, Km substrates, luminescence inhibition | Potency, µM (highest dose often 57.5 µM), without a hit: at the highest dose activity change, negative = inhibition, hits mostly inhibitors | P08659;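 further: plate controls were vehicle for no effect and reference inhibitor for full effect; nearly all actives have a fitted effect of over 55% in size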
Target sequence (P08659 whole entry, looked up): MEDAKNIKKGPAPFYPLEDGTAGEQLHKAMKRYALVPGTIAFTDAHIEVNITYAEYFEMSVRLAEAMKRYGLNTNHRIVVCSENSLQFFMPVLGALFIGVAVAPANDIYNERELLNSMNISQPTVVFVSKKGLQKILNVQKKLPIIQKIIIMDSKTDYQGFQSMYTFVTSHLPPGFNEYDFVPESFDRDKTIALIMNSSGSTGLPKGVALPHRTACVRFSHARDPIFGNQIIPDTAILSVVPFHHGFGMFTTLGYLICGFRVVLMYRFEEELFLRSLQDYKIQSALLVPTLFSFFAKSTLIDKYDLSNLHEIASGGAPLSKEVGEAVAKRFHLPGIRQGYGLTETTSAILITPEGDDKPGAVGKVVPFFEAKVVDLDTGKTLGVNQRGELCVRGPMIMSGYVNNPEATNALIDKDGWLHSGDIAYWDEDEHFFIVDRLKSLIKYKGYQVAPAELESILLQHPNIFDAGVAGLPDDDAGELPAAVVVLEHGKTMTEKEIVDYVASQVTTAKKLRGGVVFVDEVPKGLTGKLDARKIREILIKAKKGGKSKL
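Purified P. pyralis luciferase, 10 nM final, with Km-level 10 uM D-luciferin and 10 uM ATP in 50 mM Tris acetate pH 7.5, 10 mM Mg acetate, 0.01% Tween-20, 0.05% BSA; 6-point qHTS titration about 60 µM downward; luminescence read.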
Luc counter: counter-screen: inhibitors of Kinase-Glo firefly luciferase; Q27757; Kinase-Glo luciferase, ATP luminescence, 8 min; Potency, µM (series often up to 38.3 µM), inactives show at the top dose activity change, negative = inhibition, hits mostly inhibitors; actives 0.28% (n = 200,000); AID 1379; further: on the % scale 0 is the no-effect control and ±100 the full control effect; nearly all actives have a fitted effect of over 60% in size
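Luminescence was the read-out, taken after 8-minute incubation at ambient temperature. Luciferase turned over luciferin with 10 uM ATP in imidazole pH 7.2 buffer containing KCl, MgCl2, Tween 20 and BSA.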
SMN2 splice up: increases expression of the SMN2 splice variant; HEK293 SMN2-luciferase splicing reporter, luminescence, 30-36 h; Potency, µM (titrated, usually from 46.1 µM), inactives show top-dose activity change, positive = activation, usual class: activators; actives 2.8% (n = 210,000); AID 1458; further: % of control where 0% means no effect; nearly all actives have a fitted effect of over 55% in size
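HEK293 cells carry an SMN2 […]–luciferase reporter in which exon 7 inclusion puts luciferase in frame. Cells were plated 10-12 h before compound addition, then incubated 30-36 h at 37C. ONE-Glo luminescence was read; sodium butyrate at 4.5 mM final served as control.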
Rab9 promoter act: activators of Rab9 promoter | Huh7 Rab9 promoter-luciferase reporter, luminescence, 24 h | Potency, µM (series often up to 9.22 µM), for inactives: at the top dose activation, negative = inhibition, most hits filed as activators | actives 2.8% (n = 320,000); further: % of control where 0% means no effect; nearly all actives have a fitted effect of over 60% in size
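Cells were plated at 1500 per well in reduced-serum medium with 10% FBS and left 2 h. Compound in DMSO was then added for 24 h at 37 °C. Reporter signal was read by luminescence after 10 min with luciferase detection reagent.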
Starred values were filed as active, the others as inactive; ? = inconclusive; / = no result shown; [ ] = remark or other dose. The call rests on the fitted dose curve; in most records, active means well fitted curve in the direction sought with a large enough effect; inconclusive means small, poorly fitted or top-dose-only effect, or another doubt; inactive means no such curve, though single readings can be large; an effect the other way counts as inactive or inconclusive. Potency means the concentration at half of the fitted maximal effect.

SMILES	NPC1 prom act	FLuc counter	Luc counter	SMN2 splice up	Rab9 promoter act
Brc1ccc(-c2nnc(-c3ccc4c(c3)OCO4)o2)o1	2µM*	1.69µM*	-6.9%	11.2µM*	1µM*
COCCCNC(=O)Cc1c(C)c2c(cc(C)c3c(C(C)(C)C)coc32)oc1=O	-10.9%	10.7µM*	/	/	-19.8%
Cc1ccc(NC(=O)c2ccc(OCC3CCCO3)cc2)nc1 (configuration not stated)	1.78µM*	4.78µM*	/	/	1µM*
Cc1c(Cl)cccc1NC(=O)CN1C(=O)COc2ccc(S(=O)(=O)N3CCOCC3)cc21	/	-1.2%	/	/	/
CCOc1cccc(/C=C/c2cc(C(=O)O)c3ccccc3n2)c1OC	2µM*	1.07µM*	/	/	4.47µM*
O=C(CCN1C(=O)NC2(CCCC2)C1=O)Nc1ccc(-c2nc3ccccc3s2)cc1	0.891µM*	/	/	/	0.447µM*
CN(CC(=O)Nc1ccc2c(c1)OCO2)S(=O)(=O)c1cccs1	?	16.9µM*	/	/	?
Cc1ccc2c(c1)C(c1ccc(F)cc1)N(C(=O)c1cccc(C(F)(F)F)c1)CC(=O)N2 (configuration not stated)	/	-5.2%	/	-13.5%	/
CN(C)c1c(F)cc(-c2nn[nH]n2)cc1F	1.3%	15.1µM*	/	/	3.7%
NC(=O)CSc1nnnn1-c1cccc(O)c1	/	-3.1%	/	/	/
Cc1oc(-c2ccc(Cl)cc2)nc1CSc1nnc(C)n2c1cc1sccc12	/	4.1%	/	/	/
O=C(c1cccc(C(=O)N2CCN(Cc3ccccc3)CC2)c1)N1CCN(Cc2ccccc2)CC1	-4.5%	0.3%	2.6%	-71.7%	-6.5%
CCCN1CCN(CCCNC(=O)Cn2c(-c3cccs3)cc3ccccc32)CC1	/	-3.3%	/	/	/
Cc1ccc(N2CCN(C(=O)c3cn(C)c4ccc(S(=O)(=O)N(C)C)cc4c3=O)CC2C)cc1 (configuration not stated)	/	-3.9%	/	-11.6%	/
COc1c(OC(C)=O)ccc(/C=N\NC(=O)c2ccc(Br)cc2)c1[N+](=O)[O-]	-3.0%	2.3%	-1.7%	/	-2.1%
Cc1ccc2c(COC(=O)c3ccc(C)c(C)c3)cc(=O)oc2c1	20.1%	5.9%	/	/	?
O=C(COc1ccc(F)cc1)Nc1nnc(S(=O)(=O)N2CCc3ccccc32)s1	/	-6.0%	/	/	/
Cn1ccc2cc(-c3ccc4ncnc(NCc5cccnc5)c4c3)ccc21	-3.0%	19µM*	/	/	-1.6%
COc1ccc(/C=N/NC(=O)c2ccccc2OCc2ccccc2)c(OC)c1	-2.3%	16.9µM*	0.2%	-14.3%	1.2%
CCN1C(=O)c2cccc3c(S(=O)(=O)Nc4nc(C)cs4)ccc1c23	-1.4%	1.3%	-2.9%	12.6µM*	-2.1%
Nc1ccc(-c2nc3c(Cl)cc(N)cc3[nH]2)cc1	-26.3%	21.3µM*	-16.1%	-26.4%	-13.2%
Cc1ccc(C(=O)Nc2cccc3cccnc23)cc1Cl	/	10.7µM*	/	-13.3%	/
O=C(N/N=C/c1cn(-c2ccccc2)nc1-c1cccnc1)c1ccccc1	-6.2%	?	-1.8%	28.0%	20.1%
O=C(NCc1ccc(F)cc1Cl)c1cc(=O)[nH]c2ccc(S(=O)(=O)N3CCCCC3)cc12	/	-5.4%	/	/	/
COc1ccc(S(=O)(=O)NCCSc2nnnn2-c2ccccc2)cc1OC	/	-7.0%	/	8.3%	/
SMILES	NPC1 prom act	FLuc counter	Luc counter	SMN2 splice up	Rab9 promoter act
O=C(O)CCC(=O)Nc1ccc(C(=O)OCC(=O)c2ccc(Cl)cc2Cl)cc1	-5.5%	13.5µM*	-1.7%	/	-8.5%
O=C(N/N=C/c1ccccc1O)c1cccc2ccccc12	-33.9%	?	/	/	-39.1%
Cc1nc2ccc(N=NC3=C(O)CC(C)(C)CC3=O)cc2s1	-2.2%	4.26µM*	-4.8%	?	1.6%
Cc1c(C(=O)OCC2CCCCC2)[nH]c2c1C(=O)CC(c1ccccc1Cl)C2 (configuration not stated)	/	4.2%	/	-8.7%	/
CC(=O)Nc1ccc2nc(-c3cccn3C)[nH]c2c1	27.4%	?	/	/	?
Cc1ccc(NS(=O)(=O)c2cc3[nH]c(=O)c(=O)[nH]c3cc2C)cc1N(C)C	/	2.2%	/	/	/
O=C(c1csnn1)N1CCC2(CCCN(c3cccc(-c4ccccc4)c3)C2)CC1	/	/	2.2%	2.8%	/
Nc1ccc(-c2ccc(C(=O)O)s2)cn1	8.3%	19µM*	-14.4%	13.7%	1.5%
COc1cccc(-c2cn3nc(C)c(C)nc3n2)c1	2µM*	10.7µM*	11.2µM*	12.6µM*	2.82µM*
COc1ccc(-n2nc3ccc(NC(=O)c4cc5ccccc5o4)cc3n2)cc1Cl	/	-4.6%	/	-7.4%	/
COc1ccc(-n2ncc3c(N4CCN(c5cccc(C)c5)C(C)C4)ncnc32)cc1 (configuration not stated)	/	-2.3%	/	/	/
COc1ccc(OC)c2c(N3CC(C)OC(C)C3)cc(C(F)(F)F)nc12 (configuration not stated)	2.82µM*	7.57µM*	/	/	3.16µM*
CC(=O)N1c2nc(C(C)C)nn2C2(CCCCC2)[C@@H]2CCCC[C@@H]21	/	3.8%	/	/	/
CC(=O)c1cccc(NC(=O)CSc2ccc(-c3sc(C)nc3C)nn2)c1	-5.1%	13.5µM*	/	/	-3.4%
Cc1ccc(-c2nn3c(=O)cc(CN4CCN(C(=O)/C=C/c5ccccc5)CC4)nc3s2)cc1	/	2.7%	/	/	/
CCc1cc(C(=O)O)c(NC(=O)c2cc(OC)c(OC)c(OC)c2)s1	-1.4%	8.49µM*	2.2%	-32.5%	-1.1%
COc1ccc(OC)c(CC2C(=O)Nc3ccc(Br)cc32)c1 (configuration not stated)	/	-6.1%	/	/	/
CCOC(=O)C(C(C)=O)c1c(Br)c(O)c(O)c2c(C(=O)c3ccc(C)cc3)coc12 (configuration not stated)	-25.5%	19µM*	-4.6%	-4.1%	-14.4%
N#Cc1ccccc1CSc1ccc(-c2nc3ccccc3[nH]2)cn1	21.0%	19µM*	-24.2%	-57.8%	21.3%
COc1ccc(NC(=O)CN2C(=O)C(C)(C)c3ccccc32)cc1Cl	/	4.4%	/	/	/
Cc1ccc(/C=N/NC(=O)c2csc3c2CCCC3)cc1	0.1%	10.7µM*	-0.8%	23.8%	24.4%
COc1ccc(N2C(=O)C3C(C2=O)C2C=CC3C23CC3)c(OC)c1 (configuration not stated)	-1.0%	13.5µM*	-2.0%	-0.9%	7.6%
COc1cc2c(cc1NC(=O)c1ccccc1C)n(C)c(=O)n2C	/	-1.0%	/	-1.6%	/
Cc1cccc(C)c1-n1ncc(C(=O)N2CCN(c3ncccn3)CC2)c1C1CCN(C(=O)OC(C)(C)C)CC1	/	-0.8%	/	/	/
O=C(Nc1ccc2ncccc2c1)c1ccccc1	-3.4%	-4.6%	/	/	2.4%
O=C1CCC/C(=N/NC(=O)c2sc3ccccc3c2Cl)C1	?	15.1µM*	/	/	?
O=C(O)c1ccc(NC(=O)c2ccc(COc3ccccc3)o2)cc1	2.6%	19µM*	/	/	17.1%
O=C(Cn1cnc2c(cnn2-c2ccccc2)c1=O)OCc1ccccc1	23.1%	10.7µM*	-0.5%	7.7%	3.98µM*
CCCOc1ccc(N2CC(C(=O)Nc3cccc(Cl)c3Cl)CC2=O)cc1 (configuration not stated)	/	-0.8%	/	12.5%	/
CC1=NNC(=O)/C1=C\c1cn(-c2ccccc2)nc1-c1ccc(Cl)cc1	-48.4%	0.3%	-0.6%	-89.5%	-50.8%

Assay outcomes: PubChem BioAssay, National Center for Advancing Translational Sciences (NCATS)
